Among the data in PubChem BioAssay are z-score values, retold here.

The nature of assay [1]: compound effects on lung adenocarcinoma cell viability – A549, calcein-AM fluorescence, 48 h, basal, profiling panel (AID 1162). The conditions noted are these: higher = more signal.
Assay [2] in a line: compound effects on differentiated 3T3-L1 adipocyte viability – cell-based, 3T3-L1 adipocytes, calcein-AM fluorescence, 48 h, basal, profiling panel (AID 1163). The conditions noted are these: 3T3-L1 adipocytes viability, higher = more signal.
The nature of assay [3]: compound effects on hepatocellular carcinoma cell viability – HepG2, calcein-AM fluorescence, 48 h, basal, profiling panel (AID 1164). Conditions: higher = more signal.
Assay [4] in a line: compound effects on multiple myeloma cell viability – MM1S, calcein-AM fluorescence, 48 h, basal, profiling panel (AID 1165). Conditions: higher = more signal.
Assay [5] is described as follows: calcein-AM signal in unstimulated myeloma cells – cell-based, calcein-AM fluorescence, 48 h, PK04 Diversity Set, profiling panel (AID 1166).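 Note: cells grown under basal conditions without added stimulus.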 Conditions: RPMI8226 myeloma viability, higher = more signal.
The nature of assay [6]: JC-1 mitochondrial signal, unstimulated HepG2 cells – cell-based, JC-1 fluorescence, 24 h, 100 nL compound, profiling panel (AID 1167). Conditions: HepG2 mitochondrial potential, higher = more signal.
The nature of assay [7]: JC-1 mitochondrial signal, unstimulated adipocytes – cell-based, JC-1 fluorescence, 3T3-L1 adipocytes, 24 h, 100 nL compound, profiling panel (AID 1168). Conditions: JC-1 mitochondrial fluorescence, higher = more signal, called active from +8 up or from −8 down.
A short description of assay [8]: JC-1 mitochondrial signal, unstimulated myeloma cells – cell-based, JC-1 fluorescence, RPMI8226, 24 h, 100 nL compound, profiling panel (AID 1169). Conditions: JC-1 mitochondrial potential fluorescence, higher = more signal.
Assay [9] can be described thus: JC-1 mitochondrial signal, unstimulated MM1S myeloma – cell-based, JC-1 fluorescence, 24 h, 100 nL compound, profiling panel (AID 1170). The conditions noted are these: MM1S mitochondrial potential, higher = more signal.
Assay [10] is described as follows: resazurin metabolic signal in A549 cells – cell-based, resazurin fluorescence, 24 h, PK04 Diversity Set, profiling panel (AID 1171). Conditions: A549 viability, higher = more signal, called active from +8 up or from −8 down. (In general: Resazurin is reduced to fluorescent resorufin, in cell work by metabolically active cells.)

Calls of active or inactive are those of the source.
Note: test concentration not given here.

On to `C=CCC(OC(C)=O)[C@@H]1[C@@H](N(Cc2ccc(-c3ccccc3)cc2)C(=O)c2cccc3ccccc23)c2cc(OCCCO)ccc2N1C(=O)c1ccc2ccccc2n1` (stereo not given in full), for which the z-score in [1] is 0.479; in assay [2] it was 0.522; in assay [3], 0.833; in assay [4] it was -0.318; in [5], 0.116; in assay [6], 3.07. In addition, the z-score in assay [7] is 0.0656 (inactive); in [8], -0.0127; in assay [9], 0.506; in assay [10], 0.131 (inactive).
As to `CC(C)(C)N1CC=CC23O[C@@H]4C=CCCOC(=O)C4[C@H]2C(=O)N(CCCO)[C@@H]3C1=O` (stereo not given in full), the z-score was 0.28 in [1]; 1.75 in [2]; 0.15 in assay [3]; -0.685 in [4]; -0.783 in assay [5]; -1.26 in assay [6]. Further, the z-score is 0.514 (inactive) in assay [7], 0.846 in assay [8], -0.0658 in assay [9] and -1.22 (inactive) in [10].
On to `COCCOC(=O)N1C(=O)[C@@]2(c3cc(C#CCC(C(=O)OC)C(=O)OC)ccc31)[C@H](c1ccc(OCCO)cc1)N1[C@H](c3ccccc3)[C@H](c3ccccc3)OC(=O)[C@H]1[C@@H]2C(N)=O`, for which the z-score was 0.462 in assay [1]; 0.433 in [2]; 0.322 in [3]; -2.51 in [4]; -2.67 in [5]; -0.0777 in assay [6]. Further, the z-score in [7] was 1.3 (inactive); in [8] it was -0.72; in assay [9], -0.0535; in assay [10], 1.18 (inactive).
As for `NC(=O)NCC#Cc1ccc2c(c1)[C@]1(C(=O)N2)[C@H](c2ccc(OCCO)cc2)N2[C@H](c3ccccc3)[C@H](c3ccccc3)OC(=O)[C@H]2[C@@H]1C(=O)N1CCN(c2ncccn2)CC1`, the z-score in assay [1] was 0.947; in assay [2], 0.212; in assay [3] it was 0.674; in assay [4], -0.167; in assay [5], 0.62; in [6], -1.45. In addition, the z-score was 0.721 (inactive) in assay [7], -0.726 in assay [8], -0.669 in assay [9] and 1.1 (inactive) in assay [10].
`CC(C)NC(=O)[C@@H]1c2ccccc2C(=O)N(Cc2cc(C(F)(F)F)cc(C(F)(F)F)c2)[C@H]1c1ccc(CO)cc1`: the z-score is -0.255 in [1]; 0.884 in [2]; -0.355 in assay [3]; -1.1 in assay [4]; -1.42 in assay [5]; 0.571 in assay [6]. The z-score in assay [7] is 0.198 (inactive); in [8] it was 0.967; in assay [9], 0.144; in assay [10], 0.634 (inactive).
For the compound `COC(=O)c1c(CC[C@@H](CO)NC(=O)N[C@@H](C)Cn2cc(C3(O)CCCC3)nn2)oc(C(C)=O)c1C(=O)OC`, the z-score is 0.329 in assay [1]; 1.45 in assay [2]; -0.299 in assay [3]; -2.1 in assay [4]; -0.371 in assay [5]; -0.428 in assay [6]. Also, the z-score in [7] is 1.04 (inactive); in [8], -0.357; in assay [9] it was 0.932; in assay [10], -0.514 (inactive).
For the compound `COCCCNC(=O)[C@@]1(Cc2ccccc2I)c2ccccc2C(=O)N(Cc2ccccc2Cl)[C@H]1c1ccc(CO)cc1`, the z-score was -0.119 in assay [1]; 0.39 in assay [2]; 0.9 in assay [3]; -0.36 in assay [4]; -0.503 in [5]; 1.29 in assay [6]. Moreover, the z-score in assay [7] was 0.781 (inactive); in assay [8] it was -0.778; in assay [9], 0.148; in [10], 2.16 (inactive).
On to `CCOC(=O)C[C@H]1[C@H](OC(=O)c2cc3ccccc3oc2=O)[C@@H](NC(=O)c2ccc3ccccc3n2)c2cc(OCCCO)ccc2N1C(=O)c1ccc2ccccc2n1`, for which the z-score in assay [1] was 0.513; in [2] it was 1.27; in assay [3] it was 0.717; in assay [4] it was -0.255; in assay [5], -0.719; in assay [6], 0.082. Further, the z-score is -0.33 (inactive) in assay [7], -0.115 in [8], 1.17 in assay [9] and -0.82 (inactive) in [10].
As to `COc1ccc([Si](C)(C)[C@@H]2[C@@H](CCO)O[C@]3(C(=O)N(Cc4ccc(N5C(=O)c6ccccc6Oc6ccccc65)cc4)c4ccccc43)[C@H]2C)cc1`, the z-score in assay [1] was -0.738; in assay [2], -0.703; in assay [3], -3.56; in assay [4], -2.31; in assay [5] it was -3.17; in [6], -0.42. The z-score in [7] was 0.462 (inactive); in assay [8] it was -1.06; in assay [9] it was -1.68; in assay [10] it was -1.47 (inactive).
Consider `O=C1N(CCS(=O)(=O)c2ccccc2)Cc2ccccc2C[C@@]12COC(c1ccc(OCCCO)cc1)=N2`, for which the z-score was -0.696 in [1]; 0.643 in [2]; 1.13 in assay [3]; -2.84 in [4]; -1.53 in assay [5]; -1.08 in [6]. The z-score was 0.0146 (inactive) in assay [7], -1.03 in assay [8], -2.13 in assay [9] and -3.42 (inactive) in [10].
In the case of `CN(C)C(=O)[C@@]1(Cc2ccccc2N=[N+]=[N-])N=C(c2ccc(OCCCO)cc2)O[C@H]1c1ccccc1N=[N+]=[N-]`, the z-score in [1] is -0.0639; in [2], 1.45; in [3] it was -1.38; in [4] it was -3.16; in [5] it was -4.47; in assay [6] it was 1.45. Besides, the z-score in assay [7] was 0.918 (inactive); in assay [8], -1.26; in assay [9] it was -1.03; in assay [10], -0.406 (inactive).
For the compound `CC(C)C[C@@H]1NC(=O)[C@@H]2C[C@H](C(=O)NCCCC[N+](C)(C)C)[C@H](c3cccc(OCCO)c3)N2C1=O`, the z-score in assay [1] was -0.316; in assay [2], -0.0337; in assay [3], -0.75; in assay [4], -1.3; in assay [5], -0.122; in [6] it was -1.16. Moreover, the z-score in [7] is -0.915 (inactive); in assay [8] it was 0.789; in assay [9], -0.132; in assay [10], -0.331 (inactive).
For the compound `C=CCNC(=O)[C@H]1[C@@H]2C(=O)O[C@@H](c3ccccc3)[C@@H](c3ccccc3)N2[C@@H](c2ccc(OCCO)cc2)[C@]12C(=O)N(C(=O)OCCOC)c1ccc(C#CC3=CCCCC3)cc12`, the z-score in [1] is -0.906; in assay [2], 0.968; in assay [3], -0.546; in assay [4], -1.96; in [5] it was -2.49; in assay [6] it was -0.609. Also, the z-score in assay [7] was 2.06 (inactive); in [8], -0.753; in assay [9], -1.05; in assay [10], 0.248 (inactive).
In the case of `[N-]=[N+]=NCc1ccccc1C[C@@]1(C(=O)NCCN2CCOCC2)N=C(c2ccc(OCCCO)cc2)O[C@@H]1c1ccccc1CN=[N+]=[N-]`, the z-score in assay [1] is -0.628; in [2] it was 0.671; in [3], -0.399; in [4] it was -2.59; in [5] it was -2.77; in [6], 0.787. For the same compound, the z-score in assay [7] is 0.0123 (inactive); in [8] it was -1.06; in [9], -0.797; in assay [10], -1.13 (inactive).
